This is a sample that favours compounds with a hit; in the whole collection about 19% have one here.
Pf growth 96h: Primary qHTS for delayed death inhibitors of the malarial parasite plastid, 96 hour incubation. P. falciparum luciferase reporter growth, 96 h. Potency, µM (top dose mostly 28.7 µM), for inactives: top-dose activity change, negative = inhibition, most hits filed as inhibitors. hit rate 6.9% among 320,000. AID 504834, 2011; also: potency is read from the fitted curve at half-maximal effect; % is scaled to controls: 0 for no effect and ±100 for the full control effect
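Plates of compound plus infected erythrocytes (2% hematocrit, 0.05% parasitemia final) incubate 96 hours, 37 C, 5% CO2. Detection reagent added; reduced luminescence from the parasites' luciferase reporter flags inhibition.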
SARS PLP yeast: qHTS of Yeast-based Assay for SARS-CoV PLP. S. cerevisiae expressing SARS-CoV PLpro, growth rescue. Potency, µM (highest dose often 32.9 µM), for inactives: at the highest dose activity, positive = growth rescue, usual class: activators. hit rate 0.19% among 330,000. AID 485353, 2010; calls by dose curve; also: potency is read from the fitted curve at half-maximal effect; 0% is about no effect; nearly all actives have a fitted effect of over 55% in size
AMA1 RON2 block: qHTS for Inhibitors of AMA1-RON; Towards Development of Antimalarial Drug Lead: Primary Screen | AlphaScreen AMA1-biotinylated RON2 peptide binding | Potency, µM (highest dose often 58.2 µM), inactives show at the highest dose activity change, negative = inhibition, most hits filed as inhibitors | hit rate 0.2% among 360,000 | AID 720542, 2013;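 also: potency is read from the fitted curve at half-maximal effect; 0% = vehicle wells and -100% = peptide control; nearly all actives have a fitted effect of over 45% in size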
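AMA1 (3D7) with his tag at 25 nM final met compounds first, then biotinylated RON2 peptide at 25 nM; detection used donor plus acceptor beads, 10 µg/mL apiece, read by AlphaScreen after 30 min at room temperature.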
Cycloheximide cs: Cycloheximide Counterscreen for Small Molecule Inhibitors of Shiga Toxin; max response, %; cell reporter, cycloheximide protein synthesis inhibition counterscreen; hit rate 12% among 300,000; in the data active = max response mostly above about 13%, no sharp cut-off; inactive = mostly below about 14%; also: read at 38.3 µM for the half of the compounds with a filed dose; 0% is about no effect
Shiga inhibitor: A qHTS for Small Molecule Inhibitors of Shiga Toxin. inhibition, % at 38.7 µM. Vero cells, Shiga toxin protein synthesis inhibition reporter. hit rate 9.2% among 290,000; in the data active = inhibition mostly above about 28%, no sharp cut-off; inactive = mostly below about 43%; also: 0% is about no effect
Pf growth 48h: Primary qHTS for delayed death inhibitors of the malarial parasite plastid, 48 hour incubation | P. falciparum luciferase growth in erythrocytes, 48 h | Potency, µM (series often up to 28.7 µM), without a hit: at the highest dose activity change, negative = inhibition, most hits filed as inhibitors | hit rate 5.9% among 310,000 | AID 504832, 2011; also: potency is read from the fitted curve at half-maximal effect; % is scaled to controls: 0 for no effect and ±100 for the full control effect
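Growth was read as firefly luciferase luminescence after a 48 h, 37 C, 5% CO2 exposure of compounds to reporter-bearing P. falciparum cultures (0.1% parasitemia, 2% hematocrit final) in Albumax-supplemented RPMI 1640.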
The depositor's hits bear a star; ? = inconclusive; · = no result given; [ ] = remark or other dose. Unless noted, calls follow the shape of the dose curve; as a rule, active = well fitted curve in the direction sought with a large enough effect; inconclusive = small, poorly fitted or top-dose-only effect, or another doubt; inactive = no such curve, though single readings can be large; an effect the other way counts as inactive or inconclusive.

SMILES	Pf growth 96h	SARS PLP yeast	AMA1 RON2 block	Cycloheximide cs	Shiga inhibitor	Pf growth 48h
OC(CNCc1ccccc1F)(c1ccc(F)cc1)c1ccc(F)cc1	?	7.8%	-6.3%	13.6	23.2	?
CS(=O)(=O)NCc1csc(-c2ccccc2)n1	37.9%	4.1%	-16.0%	9.0	29.6	36.4%
COc1ccccc1OC(=O)CCN1c2ccccc2Sc2ccccc21	31.9%	3.9%	0.0%[2.32 µM]	8.3	-4.5	15.3%
O=C(OC[C@@H]1O[C@@](O)(COC(=O)c2cccnc2)[C@H](OC(=O)c2cccnc2)[C@H]1OC(=O)c1cccnc1)c1cccnc1	?	·	·	10.9	-2.9	-19.9%
O=C(NC(=S)Nc1cccc(Cl)c1N1CCCC1)c1ccc(-c2cccc([N+](=O)[O-])c2)o1	-12.2%	2.2%	57.9%	-6.3	15.0	10.4%
COc1cc(C(=O)N2CCN(S(=O)(=O)c3ccc(C)cc3)CC2)ccc1OCc1c(C)noc1C	·	-0.2%	0.4%	-3.4	23.1	4.15µM*
Cc1cc(C)nc(SCC(=O)N2CCc3ccccc32)n1	·	·	11.0%	·	·	·
N#Cc1cc2c(nc1S(=O)(=O)Cc1ccccc1)CCCC2	16.4%	0.2%	4.3%	-1.6	-3.0	4.1%
O=C(CN1CCN(c2ncccn2)CC1)N(Cc1ccccc1)c1ccc(F)cc1	11.7µM*	5.5%	-22.9%	-7.4	-32.0	-18.6%
O=C(c1cc2ccccc2oc1=O)N1CCN(CCc2ccccc2)CC1	9.28µM*	1.2%	-6.8%	7.8	42.1	6.5%
C[C@@H]1CN([C@H](C)CO)C(=O)c2c(c3ccccc3n2C)-c2ccccc2CO[C@H]1CN(C)C(=O)Nc1ccccc1	·	·	-1.3%	·	·	·
CSc1ccccc1OCc1cc(C(=O)N(C)Cc2ccncn2)no1	0.0%	2.1%	-0.7%	49.1*	104.9*	6.4%
Cc1ccc(NC(=O)CN(C)C(=O)c2cc(S(=O)(=O)N(C)C)ccc2N2CCCC2)cc1	?	-1.6%	4.1%	·	·	-12.3%
Cc1sc(NC(=O)c2ccco2)c(C(c2ccncc2)N2CCOCC2)c1C (centres undefined)	?	4.5%	-11.6%	-1.6	-11.7	10.4µM*
CC(C)(C)n1nnnc1C(c1ccncc1)N(Cc1ccccc1)Cc1ccco1 (centres undefined)	·	-6.6%	30.2%	6.9	8.3	13.1µM*
O=C(NCc1cccs1)c1noc2c1CCCC2	53.8%	-1.6%	5.9%	14.8*	36.7	35.7%
O=C(Nc1ccc2c(c1)Cc1ccccc1-2)c1cc2ccccc2o1	·	·	0.8%	·	·	·
CCN1CCN(S(=O)(=O)c2ccc(Cl)c(C(=O)N(C)C3CCCCC3)c2)CC1	·	·	134.7%	·	·	·
CN(C)CC(C)(C)CNS(=O)(=O)CC12CCC(CC1=O)C2(C)C (centres undefined)	·	3.3%	-5.0%	-6.6	-24.5	-3.7%
CN(Cc1ccc(Cl)c(Cl)c1)C(=O)C1=CC=CN2CCS(=O)(=O)N=C12	1.47µM*	-2.8%	-9.2%	·	·	9.28µM*
CC1=C(C(=O)OCc2ccccc2)C(c2ccccc2Cl)NC(=O)N1CCCCCC(=O)O (centres undefined)	-65.0%	0.5%	-8.9%	-2.4	-8.0	13.7%
Nc1ccccc1Nc1ccccc1	?	-6.7%	-29.5%	-3.8	-1.8	-10.3%
COc1ccc2oc(C(=O)N(C)Cc3ccc(OC(F)F)cc3)c(C)c2c1	?	-8.8%	-11.6%	15.1	4.8	-5.7%
CN(C)c1cccc(C(=O)NCCCSc2ccccc2)c1	29.5%	14.2%	-3.7%	36.8*	46.8*	6.3%
O=C(CSCc1ccc(Cl)cc1)Nc1ccc2c(c1)OCCO2	36.8%	-7.7%	-4.0%	35.6	96.2*	43.3%
C=CCn1nnnc1SCC(=O)Nc1cccc(C(F)(F)F)c1	-7.2%	?	-2.2%	3.4	-8.4	23.4%

From PubChem BioAssay
